Holding throughout (experiment): HT-SELEX; 20 mM HEPES pH 7, 140 mM KCl, 5 mM NaCl, 1 mM K2HPO4, 2 mM MgSO4, 100 uM EGTA, ZnSO4, 0.1% Tween20; room temperature, 1 h; high values mean tight binding
What all share (settings): protein: ivt; tags: eGFP (N-terminal); dsDNA, one strand shown

The target in one assay is ZNF721 full-length (Homo sapiens, UniProt Q8TF20-2 1-923). The method, boiled down: (§1)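 A tagged transcription factor, either full-length or its DNA-binding-domain fragment, was made in HEK293 lysate or cell-free extract, immobilised on beads and incubated with a randomized 40-base DNA library for 1 h at room temperature in HEPES/KCl low-stringency buffer containing Tween20. Washed beads were heat-eluted, and the bound DNA was PCR-amplified over successive cycles and Illumina-sequenced at ~3 million 60 bp reads per sample. The binding signal is the relative k-mer count in selected reads, where a higher value means tighter binding.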

For the next assay, the target named is ZNF721 DBD1 (Homo sapiens, UniProt Q8TF20-2 29-461). The gist of the method: as §1
A further assay addresses ZNF721 DBD2 (Homo sapiens, UniProt Q8TF20-2 395-923). The gist of the method: as §1

Chain of ZNF721 full-length (Q8TF20 other isoform, or with tags, fused parts or gaps): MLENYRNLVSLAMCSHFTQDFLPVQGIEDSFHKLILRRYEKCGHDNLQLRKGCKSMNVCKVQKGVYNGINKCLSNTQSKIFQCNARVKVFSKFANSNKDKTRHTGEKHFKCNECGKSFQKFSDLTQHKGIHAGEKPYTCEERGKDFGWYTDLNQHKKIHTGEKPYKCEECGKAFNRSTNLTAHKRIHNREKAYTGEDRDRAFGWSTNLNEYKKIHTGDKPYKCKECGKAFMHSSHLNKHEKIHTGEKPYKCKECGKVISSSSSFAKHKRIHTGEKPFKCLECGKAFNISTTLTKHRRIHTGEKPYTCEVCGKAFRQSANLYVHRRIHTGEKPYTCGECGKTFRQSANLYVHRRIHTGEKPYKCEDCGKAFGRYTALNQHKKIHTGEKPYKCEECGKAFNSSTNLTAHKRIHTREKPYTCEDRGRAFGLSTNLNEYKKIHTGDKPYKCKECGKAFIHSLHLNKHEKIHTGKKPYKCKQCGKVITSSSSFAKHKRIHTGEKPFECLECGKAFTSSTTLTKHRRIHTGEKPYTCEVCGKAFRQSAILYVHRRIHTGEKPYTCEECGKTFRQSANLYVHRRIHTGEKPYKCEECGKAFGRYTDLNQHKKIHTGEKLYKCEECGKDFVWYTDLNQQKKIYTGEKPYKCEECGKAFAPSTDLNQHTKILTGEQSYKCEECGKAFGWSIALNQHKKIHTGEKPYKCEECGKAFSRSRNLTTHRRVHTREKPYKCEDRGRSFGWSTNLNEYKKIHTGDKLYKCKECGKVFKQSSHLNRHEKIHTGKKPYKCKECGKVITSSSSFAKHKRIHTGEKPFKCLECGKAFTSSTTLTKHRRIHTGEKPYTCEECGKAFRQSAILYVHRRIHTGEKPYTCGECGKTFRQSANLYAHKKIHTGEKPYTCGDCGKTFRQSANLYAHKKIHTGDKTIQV
Chain of ZNF721 DBD2 (Q8TF20 383-911): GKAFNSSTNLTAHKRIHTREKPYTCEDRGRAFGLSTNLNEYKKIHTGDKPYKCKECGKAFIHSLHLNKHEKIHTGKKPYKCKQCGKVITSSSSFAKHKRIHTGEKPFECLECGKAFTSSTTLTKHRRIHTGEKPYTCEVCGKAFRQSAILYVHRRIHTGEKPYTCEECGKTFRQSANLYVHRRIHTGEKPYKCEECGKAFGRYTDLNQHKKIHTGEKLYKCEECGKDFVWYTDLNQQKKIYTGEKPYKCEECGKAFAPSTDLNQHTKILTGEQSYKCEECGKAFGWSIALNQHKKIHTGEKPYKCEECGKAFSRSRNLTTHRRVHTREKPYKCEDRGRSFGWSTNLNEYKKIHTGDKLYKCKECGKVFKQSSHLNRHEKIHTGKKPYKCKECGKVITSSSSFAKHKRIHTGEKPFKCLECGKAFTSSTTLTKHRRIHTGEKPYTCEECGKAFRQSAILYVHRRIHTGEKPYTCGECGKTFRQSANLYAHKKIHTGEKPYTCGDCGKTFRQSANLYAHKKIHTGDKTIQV
Chain of ZNF721 DBD1 (Q8TF20 17-449): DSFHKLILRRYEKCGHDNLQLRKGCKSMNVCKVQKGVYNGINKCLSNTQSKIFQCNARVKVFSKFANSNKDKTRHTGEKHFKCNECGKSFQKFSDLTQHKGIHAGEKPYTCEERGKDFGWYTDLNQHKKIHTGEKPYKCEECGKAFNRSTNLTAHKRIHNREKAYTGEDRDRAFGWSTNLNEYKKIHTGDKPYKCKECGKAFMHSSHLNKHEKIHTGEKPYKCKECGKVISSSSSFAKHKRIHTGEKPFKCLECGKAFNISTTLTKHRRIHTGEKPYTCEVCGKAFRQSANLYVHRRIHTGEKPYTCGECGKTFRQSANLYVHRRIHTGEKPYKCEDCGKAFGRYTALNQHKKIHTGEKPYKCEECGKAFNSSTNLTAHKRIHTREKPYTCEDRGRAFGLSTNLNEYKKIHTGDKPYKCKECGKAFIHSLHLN

Turning to CCCAACCCCC, the values for the binding signal in the assay with ZNF721 full-length, with ZNF721 DBD1 and with ZNF721 DBD2 were 0.208 relative 10-mer count, 0.00789 relative 10-mer count and 0.00168 relative 10-mer count, respectively.
As for AGCAGTACCA, the binding signal with ZNF721 full-length was 0.118 relative 10-mer count; in the assay with ZNF721 DBD1 it was 0.0341 relative 10-mer count; with ZNF721 DBD2 it was 0.0533 relative 10-mer count.
The matching figures for CCCTCCCTCC: 0.178 relative 10-mer count, 0.0107 relative 10-mer count and 0.0211 relative 10-mer count.
Taken in the same sequence, the figures for CCCCTCTCCC were 0.107 relative 10-mer count, 0.00454 relative 10-mer count and 0.00204 relative 10-mer count.
CCGCCACCAC: the binding signal with ZNF721 full-length was found to be 0.106 relative 10-mer count; in the assay with ZNF721 DBD1, 0.00417 relative 10-mer count; in the assay with ZNF721 DBD2, 0.0036 relative 10-mer count.
In the case of CTGCTTTTTC, the binding signal with ZNF721 full-length was found to be 0.202 relative 10-mer count; in the assay with ZNF721 DBD1, 0.00491 relative 10-mer count; in the assay with ZNF721 DBD2 it was 0.196 relative 10-mer count.
As to CCCCACGCCC, the values for the binding signal in the assay with ZNF721 full-length, in the assay with ZNF721 DBD1 and with ZNF721 DBD2 were 0.235 relative 10-mer count, 0.00853 relative 10-mer count and 0.00395 relative 10-mer count, respectively.
CACCCCTCCC: the binding signal in the assay with ZNF721 full-length came out at 0.181 relative 10-mer count; in the assay with ZNF721 DBD1 it was 0.00826 relative 10-mer count; in the assay with ZNF721 DBD2, 0.00336 relative 10-mer count.
Taken in the same sequence, the figures for AGGGAGGGGG were 0.15 relative 10-mer count, 0.00628 relative 10-mer count and 0.00384 relative 10-mer count.
For the sequence CCGCCCTCCC, the values for the binding signal with ZNF721 full-length, in the assay with ZNF721 DBD1 and with ZNF721 DBD2 were 0.148 relative 10-mer count, 0.00642 relative 10-mer count and 0.00252 relative 10-mer count, respectively.
For the sequence ACCCACCCCC, the binding signal worked out at 0.265 relative 10-mer count with ZNF721 full-length, 0.0111 relative 10-mer count with ZNF721 DBD1 and 0.00252 relative 10-mer count with ZNF721 DBD2.
Turning to CTTTTTTTTA, the binding signal with ZNF721 full-length came out at 0.14 relative 10-mer count; with ZNF721 DBD1, 0.0207 relative 10-mer count; with ZNF721 DBD2, 0.0588 relative 10-mer count.
The matching figures for CCCGCCCCAC: 0.207 relative 10-mer count, 0.00784 relative 10-mer count and 0.00252 relative 10-mer count.
Taken in the same sequence, the figures for ACAGCGTACC were 0.193 relative 10-mer count, 0.00115 relative 10-mer count and 0.259 relative 10-mer count.
Taken in the same sequence, the figures for AAAAAGCTGC were 0.229 relative 10-mer count, 0.0954 relative 10-mer count and 0.00372 relative 10-mer count.
CCCGCCACCC: the binding signal was 0.304 relative 10-mer count with ZNF721 full-length, 0.0125 relative 10-mer count with ZNF721 DBD1 and 0.00252 relative 10-mer count with ZNF721 DBD2.
Regarding CACCACCCCA, the binding signal with ZNF721 full-length amounted to 0.222 relative 10-mer count; with ZNF721 DBD1 it was 0.00803 relative 10-mer count; with ZNF721 DBD2, 0.00683 relative 10-mer count.
With CCACCCACCG, the binding signal came to 0.143 relative 10-mer count in the assay with ZNF721 full-length, 0.00615 relative 10-mer count in the assay with ZNF721 DBD1 and 0.00731 relative 10-mer count with ZNF721 DBD2.
The matching figures for CACCCCACCA: 0.182 relative 10-mer count, 0.00725 relative 10-mer count and 0.00587 relative 10-mer count.
Regarding CACCCCGCCA, the binding signal with ZNF721 full-length was 0.108 relative 10-mer count; with ZNF721 DBD1, 0.00404 relative 10-mer count; with ZNF721 DBD2, 0.00455 relative 10-mer count.
The matching figures for CCCACCTCCC: 0.339 relative 10-mer count, 0.017 relative 10-mer count and 0.00551 relative 10-mer count.
Taken in the same sequence, the figures for AAAAAAGCGT were 0.276 relative 10-mer count, 0.0607 relative 10-mer count and 0.0512 relative 10-mer count.
Taken in the same sequence, the figures for CACCACACCC were 0.12 relative 10-mer count, 0.00486 relative 10-mer count and 0.00336 relative 10-mer count.
Turning to CCCACCCACG, the values for the binding signal with ZNF721 full-length, with ZNF721 DBD1 and with ZNF721 DBD2 were 0.141 relative 10-mer count, 0.00472 relative 10-mer count and 0.00551 relative 10-mer count, respectively.
Take ACCCCAACCC: the results for the binding signal with ZNF721 full-length, with ZNF721 DBD1 and with ZNF721 DBD2 were 0.128 relative 10-mer count, 0.00463 relative 10-mer count and 0.00348 relative 10-mer count, respectively.
With CGCCACCCCC, the figures for the binding signal in the assay with ZNF721 full-length, with ZNF721 DBD1 and with ZNF721 DBD2 were 0.212 relative 10-mer count, 0.00706 relative 10-mer count and 0.0024 relative 10-mer count, respectively.
For the sequence CCCGACCACC, the binding signal with ZNF721 full-length was 0.125 relative 10-mer count; with ZNF721 DBD1, 0.00491 relative 10-mer count; with ZNF721 DBD2 it was 0.00372 relative 10-mer count.
CCCACCGCCC: the values for the binding signal with ZNF721 full-length, in the assay with ZNF721 DBD1 and with ZNF721 DBD2 were 0.319 relative 10-mer count, 0.0135 relative 10-mer count and 0.00551 relative 10-mer count, respectively.
Taken in the same sequence, the figures for AAAAAAAGGC were 0.162 relative 10-mer count, 0.00225 relative 10-mer count and 0.117 relative 10-mer count.
Taken in the same sequence, the figures for CCCCACTCCC were 0.157 relative 10-mer count, 0.00688 relative 10-mer count and 0.00216 relative 10-mer count.
Consider CCCGCCCCTC, for which the binding signal in the assay with ZNF721 full-length was determined as 0.127 relative 10-mer count; in the assay with ZNF721 DBD1 it was 0.00633 relative 10-mer count; with ZNF721 DBD2, 0.00144 relative 10-mer count.
With CGAAAAAAAG, the binding signal in the assay with ZNF721 full-length worked out at 0.159 relative 10-mer count; with ZNF721 DBD1, 0.0289 relative 10-mer count; with ZNF721 DBD2, 0.0578 relative 10-mer count.
The matching figures for AGGGGCGGGG: 0.125 relative 10-mer count, 0.0044 relative 10-mer count and 0.00168 relative 10-mer count.
Taken in the same sequence, the figures for CCCCTCCTCC were 0.154 relative 10-mer count, 0.00794 relative 10-mer count and 0.00515 relative 10-mer count.
The matching figures for AGCGTACCCT: 0.204 relative 10-mer count, 0.0586 relative 10-mer count and 0.165 relative 10-mer count.
For ACCCCCCCGC, the results for the binding signal in the assay with ZNF721 full-length, with ZNF721 DBD1 and in the assay with ZNF721 DBD2 were 0.112 relative 10-mer count, 0.00248 relative 10-mer count and 0.003 relative 10-mer count, respectively.
For CACCCCCCTC, the binding signal in the assay with ZNF721 full-length was 0.127 relative 10-mer count; with ZNF721 DBD1, 0.00633 relative 10-mer count; with ZNF721 DBD2, 0.00479 relative 10-mer count.

Source of the values: PMC13541613, “GHT-SELEX demonstrates unexpectedly high intrinsic sequence specificity and complex DNA binding of many human transcription factors”.
